Results: ChEMBL document CHEMBL3988442, “University of Dundee, Small-Polar-MMV Screening Library” (2021)

Each compound was assayed against Shiga toxin 2 (Escherichia coli O157:H7) (UniProt P09385+P09386) (assay: E. coli 0.157:H7 Shiga Toxin SOP - stx2 screening assay). Settings: 30 µM.
Format: functional
Design: scale not given: direction of the effect not stated beside the values

| Structure (SMILES) | Percent Effect [%] |
| --- | --- |
| Cc1cnn(CC2CCCN2CC(=O)Nc2cc(C(C)(C)C)no2)c1 (stereo not given) | -37.5 |
| CN(CC(=O)N1CCCC1Cn1cccn1)c1cnccn1 (stereo not given) | -0.699 |
| CC(O)CNC(=O)NCc1ccc(N2CCNC(=O)C2)cc1 (stereo not given) | -86.8 |
| CCCc1cc(CNC(=O)C2CCOc3ccccc3C2)on1 (stereo not given) | 17.5 |
| Cc1ncsc1-c1nnc(C2CCN(CC3CCCCC3)CC2)o1 | -22.2 |
| O=C(Cc1ccccc1)N1CCC2(CC(=O)N(c3cccc(F)c3)C2)C1 (stereo not given) | 10.2 |
| CN(C(=O)NCc1ccncc1)C1CCN(c2ccccc2)C1=O (stereo not given) | -7.78 |
| Cc1nn(C)c(N(C)C)c1CNC1CCOc2c(F)cccc21 (stereo not given) | 30.8 |
| COc1cc(C(=O)NS(=O)(=O)c2cccc(C#N)c2)cc(Cl)c1OC | 3.59 |
| CN(CC(=O)NC1(C#N)CCCC1)C1CCCN(c2cccnn2)C1 (stereo not given) | 21.9 |
| Cc1oc(C)c(C(=O)NCc2cccnc2N(C)C)c1C | 35.3 |
| CCCc1nc(CN2CCN(CC(O)c3ccccc3)CC2)no1 (stereo not given) | -3.05 |
| CCOc1ccccc1OC1CCN(C(=O)c2ccc(=O)[nH]n2)CC1 | 32.3 |
| Cc1cccc(-n2ncc(C(=O)N3CCn4c(C)nnc4C3)c2C)c1 | 32.6 |
| CCn1nc2c(cc1=O)CN(Cc1nc(-c3ccccn3)no1)CC2 | -43.5 |
| CNc1cncc(C2CCCN2Cc2ccccn2)n1 (stereo not given) | -10.2 |
| CNC(=O)c1ccc(OC2CCN(S(C)(=O)=O)CC2)c(Cl)c1 | -64.7 |
| O=C(Cc1c[nH]c2ccccc12)N1CCN(C(=O)c2ccoc2)CC1 | -16.5 |
| CN1CCc2c(C#N)c(NCCCN3CCOCC3)n3cnnc3c2C1 | 5.95 |
| O=C(NCCCNC(=O)c1cccc(O)c1)Nc1ccc(F)cc1F | -56 |

| Structure (SMILES) | Percent Effect [%] |
| --- | --- |
| CCc1ncc2c(n1)CN(CC(=O)Nc1ccc(Cl)cn1)CC2 | -9.49 |
| COCCCN(CCOC)C(=O)Nc1ccccc1Br | -6.69 |
| O=C(C1CCCc2[nH]ncc21)N1CCCCCC1 (stereo not given) | 1.51 |
| Cc1ncc(CNC2CCCN(Cc3noc(C4CC4)n3)C2)s1 (stereo not given) | 28.2 |
| c1csc(-c2nc(CNC3CCc4ncnn4C3)co2)c1 (stereo not given) | -1.44 |
| c1cncc(-c2ccc3c(c2)C2(CC3)CCN(c3nncs3)CC2)c1 | -7.47 |
| CCn1cnnc1C1CCN(C(=O)c2ccc(Cl)s2)CC1 | -7.76 |
| CN1CCCN(c2nccc(-c3c[nH]nc3C3CCCCC3)n2)CC1 | -32.4 |
| OC(CN1CCN(Cc2ccc(F)cc2)CC1)C1CC1 (stereo not given) | -3.92 |
| COCC1CN(C(=O)c2ccnnc2)Cc2c1cnn2C (stereo not given) | -14.3 |
| CN(C)C(=O)N1CCc2c(nnn2C)C1COCc1ccccc1 (stereo not given) | -16.6 |
| CN1CC(=O)N(c2ccsc2)CC12CCN(S(C)(=O)=O)C2 (stereo not given) | 0.893 |
| CNC(=O)C1(CCCc2cccnc2)CCCCN1 (stereo not given) | 0.867 |
| O=C(NC1=NCCCN1c1ccc(Cl)cc1)c1cccc(Cl)c1 | -69.6 |
| CC(NC(=O)NCCCN(C)C)c1ccc2c(c1)CCC(=O)N2 (stereo not given) | 7.67 |
| CC(C)(C)C(=O)N1CCC2(COCc3cnc(N4CCOCC4)nc32)C1 (stereo not given) | -15.4 |
| O=C(O)c1c[nH]c2cc(NS(=O)(=O)c3cccc(Cl)c3F)ccc12 | 12.3 |
| Cc1nc(C2CCCN2CC(=O)NCCOc2ccccc2)no1 (stereo not given) | -11.3 |
| Cc1csc(N2CCN(C(=O)CCc3ccccn3)CC2)n1 | 20.4 |
| CC(C)NC(=O)[C@H]1C[C@@H]2[C@@H](C1)OCCN2Cc1cnn(C)c1 | -17.8 |
